Measured values published in PubChem BioAssay (EPA / NIEHS).
Records with an inconclusive call do not appear. Some compounds were tested as several samples or in several runs, with calls that do not always agree. Active and inactive are the calls of the source. How the source made its calls, unless noted: active means hit-call score of the fitted dose curve at least 0.9, where 1 is the maximum; inconclusive means response in the unintended direction; inactive means score below 0.9.

Legend:
[1] = ATG_TAL_CIS: Attagene CIS-FACTORIAL HepG2 Assay for human TAL Basal Promoter (AID 2282966; active means hit-call score of the fitted dose curve at least 0.9, where 1 is the maximum; inactive means score below 0.9;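 further: background control endpoint measuring basal TAL promoter reporter mRNA not a specific factor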); settings: HepG2 Attagene cis-factorial TAL promoter reporter; actives raise or lower the signal
In short: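 HepG2 cells were transiently transfected with promoter-driven multiplexed reporter units and dosed for 24 h. Reporter mRNA was measured by RT-PCR with capillary electrophoresis fluorescence; bidirectional fits used DMSO as baseline, serving as a background control.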

[2] = ATG_TGFb_CIS: Attagene CIS-FACTORIAL HepG2 Assay for human Transforming Growth Factor (TGF) (AID 2282967; active means hit-call score of the fitted dose curve at least 0.9, where 1 is the maximum; inactive means score below 0.9); settings: HepG2 Attagene CIS TGFb reporter, mRNA transcription; actives raise or lower the signal
In short: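 Transient MRTU transfection of HepG2 (FuGene 6). Dose 24 h. TriZol RNA, oligo(dT) RT, PCR, 6-FAM primer extension, HpaI cut, CE. Bidirectional fit, DMSO = baseline.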

[3] = ATG_VDRE_CIS: Attagene CIS-FACTORIAL HepG2 Assay for human Vitamin D Receptor Element (VDRE) (AID 2282968; active means hit-call score of the fitted dose curve at least 0.9, where 1 is the maximum; inactive means score below 0.9); settings: HepG2 VDRE cis-reporter transcription, actives raise or lower the signal
In short: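 Transiently transfected HepG2 cells carrying cis-regulated reporter transcription units were exposed for 24 h. Reporter mRNA was measured by RT-PCR with fluorescent labelling and capillary electrophoresis, and fitted in both directions against DMSO.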

[4] = target: Nuclear receptor subfamily 1 group I member 3 (Homo sapiens) (UniProt Q14994); experiment: ATG_CAR_TRANS: Attagene TRANS-FACTORIAL HepG2 Assay for human Constitutive Androstane Receptor (CAR) (AID 2282969); settings: HepG2 Attagene TRANS-FACTORIAL CAR reporter;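 further: activators raise reporter mRNA above DMSO so AC50 marks induction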
In short: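 HepG2 cells transiently transfected with GAL4-UAS reporter units; TRANS format reads activity of exogenous chimeric NR-Gal4 protein. After 24 h dosing, reporter mRNA quantified by RT-PCR, 6-FAM labelling and capillary electrophoresis; gain of signal fitted against DMSO.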

[5] = target: Steroid hormone receptor ERR1 (Homo sapiens) (UniProt P11474); experiment: ATG_ERRa_TRANS: Attagene TRANS-FACTORIAL HepG2 Assay for human Estrogen-Related Receptor alpha (ERRa) (AID 2282971); settings: HepG2 Attagene TRANS reporter, ERRa transactivation
In short: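 HepG2 cells transiently transfected with multiplexed GAL4-UAS reporter units reading chimeric ERRa-Gal4 activity; 24 h compound exposure. Reporter mRNA measured by RT-PCR, 6-FAM labelling, HpaI digest and capillary electrophoresis; gain of signal fitted versus DMSO baseline.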

[6] = target: X-box-binding protein 1 (Homo sapiens) (UniProt P17861); experiment: ATG_Xbp1_CIS: Attagene CIS-FACTORIAL HepG2 Assay for human X-box Binding Protein 1 (XBP1) (AID 2282972; active means hit-call score of the fitted dose curve at least 0.9, where 1 is the maximum; inactive means score below 0.9); settings: HepG2 XBP1 cis-element reporter, Attagene multiplex; actives raise or lower the signal
In short: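 HepG2 cells transiently transfected with multiple cis-element reporter units report endogenous TF activity; 24 h exposure, then reporter mRNA measured by RT-PCR, 6-FAM labelling, HpaI digestion and capillary electrophoresis. Bidirectional fitting versus DMSO.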

[7] = target: Estrogen-related receptor gamma (Homo sapiens) (UniProt P62508); experiment: ATG_ERRg_TRANS: Attagene TRANS-FACTORIAL HepG2 Assay for human Estrogen-Related Receptor gamma (ERRg) (AID 2282977); settings: HepG2 Attagene TRANS reporter, ERRg transactivation;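 further: hits increase reporter signal over DMSO so potencies reflect activators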
In short: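 HepG2 cells transiently transfected with multiplexed GAL4-UAS reporter units driven by chimeric NR-Gal4 proteins; 24 h exposure. Reporter mRNA quantified by RT-PCR, fluorescent labelling, HpaI digestion and capillary electrophoresis; gain of signal vs DMSO.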

[8] = target: Glucocorticoid receptor (Homo sapiens) (UniProt P04150); experiment: ATG_GR_TRANS: Attagene TRANS-FACTORIAL HepG2 Assay for human Glucocorticoid Receptor (GR) (AID 2282978); settings: HepG2 Attagene TRANS GR reporter, mRNA transcription;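 further: activators score as hits since higher reporter transcript over DMSO is fitted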
In short: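 After 24 h incubation with test chemical, transfected HepG2 cells were lysed for RNA; reporter cDNA was amplified, FAM-labelled, HpaI-digested and sized on a capillary analyser. Signal gain relative to DMSO was scored.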

[9] = target: Oxysterols receptor LXR-alpha (Homo sapiens) (UniProt Q13133); experiment: ATG_LXRa_TRANS: Attagene TRANS-FACTORIAL HepG2 Assay for human Liver X Receptor alpha (LXRa) (AID 2282980); settings: HepG2 Attagene TRANS reporter, LXRa transactivation
In short: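 HepG2 cells were transiently transfected with multiplexed reporter units driven by chimeric LXRa–GAL4 fusion proteins, then dosed for 24 h. Reporter mRNA was quantified by RT-PCR, fluorescent labelling and capillary electrophoresis; gain of signal fitted against DMSO baseline.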

[10] = ATG_M_06_TRANS: Attagene TRANS-FACTORIAL HepG2 Assay for M06 Transcription Factor (Internal Marker) (AID 2282983); settings: HepG2 Attagene TRANS M06 internal marker reporter;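 further: reporter transcript level by RT-PCR then capillary electrophoresis fluorescence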
In short: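 HepG2 cells transiently transfected with multiplexed GAL4-UAS reporter transcription units; after 24 h compound exposure, reporter mRNA measured by RT-PCR, FAM-labelled primer extension, HpaI digestion and capillary electrophoresis. Gain-of-signal fitted versus DMSO baseline; background control readout.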

[11] = target: Transcriptional activator Myb (Homo sapiens) (UniProt P10242); experiment: ATG_Myb_CIS: Attagene CIS-FACTORIAL HepG2 Assay for human Myeloblastosis (Myb) Proto-Oncogene Transcription Factor (AID 2282986; active means hit-call score of the fitted dose curve at least 0.9, where 1 is the maximum; inactive means score below 0.9); settings: HepG2 Attagene CIS-FACTORIAL Myb reporter transcription; actives raise or lower the signal
In short: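 After 24 h of compound dosing, total RNA from transfected HepG2 cells is reverse-transcribed and the reporter sequences amplified, labeled and separated by capillary electrophoresis. Values come from bidirectional fitting against DMSO.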

[12] = target: Estrogen receptor (Homo sapiens) (UniProt P03372); experiment: ATG_ERa_TRANS: Attagene TRANS-FACTORIAL HepG2 Assay for human Estrogen Receptor alpha (ERa) (AID 2282970); settings: HepG2 Attagene TRANS ERa GAL4 reporter, mRNA
In short: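 HepG2 cells transiently transfected with multiplexed GAL4-UAS reporter units; ERa activity read via exogenous chimeric NR-Gal4 protein. After 24 hour compound exposure, reporter mRNA measured by RT-PCR with 6-FAM labelling and capillary electrophoresis; gain-of-signal fitted relative to DMSO.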

[13] = ATG_M_32_TRANS: Attagene TRANS-FACTORIAL HepG2 Assay for M32 Transcription Factor (Internal Marker) (AID 2282984); settings: HepG2 Attagene TRANS M32 internal marker reporter
In short: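 HepG2 cells transiently transfected with GAL4-UAS reporter units, dosed for 24 hours. Reporter mRNA quantified by RT-PCR, 6-FAM labelling, HpaI digestion and capillary electrophoresis; internal-marker signal fitted upward relative to DMSO.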

[14] = ATG_Hpa5_TRANS: Attagene TRANS-FACTORIAL HepG2 Assay for human GAL4-Hpa5 Hepatocyte Transcription Factor Basal Promoter (AID 2282975); settings: HepG2 Attagene GAL4-Hpa5 transcription reporter;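 further: hits are increases in reporter mRNA over DMSO baseline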
In short: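 Basal-promoter GAL4 background control within the HepG2 trans-factorial panel of transiently transfected reporter units. Reporter mRNA is measured 24 h after dosing by RT-PCR and capillary electrophoresis, fitted for gain of signal versus DMSO.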

[15] = target: Bile acid receptor (Homo sapiens) (UniProt Q96RI1); experiment: ATG_FXR_TRANS: Attagene TRANS-FACTORIAL HepG2 Assay for Farnesoid X Receptor (FXR) (AID 2282979); settings: HepG2 Attagene TRANS FXR-GAL4 reporter transcription;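 further: hits raise reporter mRNA above DMSO so AC50 marks FXR activation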
In short: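 HepG2 cells transiently transfected with reporter constructs in which a chimeric FXR-GAL4 protein drives a GAL4-UAS reporter; 24 h compound exposure. Reporter mRNA measured by RT-PCR, FAM labelling, HpaI digestion and capillary electrophoresis; gain-of-signal versus DMSO.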

[16] = target: Oxysterols receptor LXR-beta (Homo sapiens) (UniProt P55055); experiment: ATG_LXRb_TRANS: Attagene TRANS-FACTORIAL HepG2 Assay for human Liver X Receptor beta (LXRb) (AID 2282981); settings: HepG2 Attagene TRANS GAL4-LXRb reporter, mRNA
In short: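 HepG2 cells transiently transfected with GAL4-UAS reporter units for chimeric NR-Gal4 proteins, dosed for 24 h. Reporter transcripts measured by RT-PCR and capillary electrophoresis; gain-of-signal fitting relative to DMSO.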

[17] = target: Nuclear receptor subfamily 4 group A member 2 (Homo sapiens) (UniProt P43354); experiment: ATG_NURR1_TRANS: Attagene TRANS-FACTORIAL HepG2 Assay for human Nuclear Receptor Related Protein 1 (NURR1) (AID 2282985); settings: HepG2 Attagene TRANS reporter, mRNA readout
In short: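 HepG2 cells transiently transfected with NURR1-Gal4 chimera and GAL4-UAS reporter units; after 24 hr compound exposure, reporter mRNA quantified by RT-PCR and capillary electrophoresis; gain of signal fitted against DMSO.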

[18] = ATG_M_19_TRANS: Attagene TRANS-FACTORIAL HepG2 Assay for M19 Transcription Factor (Internal Marker) (AID 2282974); settings: HepG2 Attagene TRANS-FACTORIAL M19 internal marker reporter
In short: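 Transfected HepG2 (GAL4-UAS MRTUs), 24 h compound, TriZol RNA, DNase-treated RT, reporter PCR, FAM label, HpaI digest, CE fluorescence; gain vs DMSO.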

[19] = ATG_GAL4_TRANS: Attagene TRANS-FACTORIAL HepG2 Assay for GAL4 (Internal Marker) (AID 2282976); settings: HepG2 Attagene TRANS GAL4 internal marker reporter
In short: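 HepG2 cells transiently transfected with multiplexed GAL4-UAS reporter constructs were dosed for 24 h. Reporter mRNA was measured by RT-PCR, 6-FAM primer extension, HpaI digestion and capillary electrophoresis, and gain of signal was fitted relative to DMSO.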

Measured: AC50

X-box-binding protein 1 (Homo sapiens), sequence (P17861 whole entry, looked up): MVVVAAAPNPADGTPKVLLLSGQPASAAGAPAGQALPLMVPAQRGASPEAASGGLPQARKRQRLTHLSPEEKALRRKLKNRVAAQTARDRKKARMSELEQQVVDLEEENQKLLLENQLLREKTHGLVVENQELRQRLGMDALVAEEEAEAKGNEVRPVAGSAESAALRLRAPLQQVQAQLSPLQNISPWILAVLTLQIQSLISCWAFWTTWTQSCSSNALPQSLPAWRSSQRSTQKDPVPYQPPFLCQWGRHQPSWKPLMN
Nuclear receptor subfamily 1 group I member 3 (Homo sapiens), sequence (Q14994 whole entry, looked up, the tested form may be a part): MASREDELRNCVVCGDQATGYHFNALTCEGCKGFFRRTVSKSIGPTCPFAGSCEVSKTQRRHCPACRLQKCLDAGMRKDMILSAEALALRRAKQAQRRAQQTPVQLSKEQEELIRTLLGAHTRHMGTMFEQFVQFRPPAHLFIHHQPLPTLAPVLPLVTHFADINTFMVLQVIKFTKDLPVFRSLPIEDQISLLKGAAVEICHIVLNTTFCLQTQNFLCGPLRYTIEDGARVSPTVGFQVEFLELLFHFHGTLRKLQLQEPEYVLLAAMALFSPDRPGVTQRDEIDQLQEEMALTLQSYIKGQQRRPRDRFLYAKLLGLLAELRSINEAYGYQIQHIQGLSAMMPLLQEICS
Estrogen receptor (Homo sapiens), sequence (P03372 whole entry, looked up, the tested form may be a part): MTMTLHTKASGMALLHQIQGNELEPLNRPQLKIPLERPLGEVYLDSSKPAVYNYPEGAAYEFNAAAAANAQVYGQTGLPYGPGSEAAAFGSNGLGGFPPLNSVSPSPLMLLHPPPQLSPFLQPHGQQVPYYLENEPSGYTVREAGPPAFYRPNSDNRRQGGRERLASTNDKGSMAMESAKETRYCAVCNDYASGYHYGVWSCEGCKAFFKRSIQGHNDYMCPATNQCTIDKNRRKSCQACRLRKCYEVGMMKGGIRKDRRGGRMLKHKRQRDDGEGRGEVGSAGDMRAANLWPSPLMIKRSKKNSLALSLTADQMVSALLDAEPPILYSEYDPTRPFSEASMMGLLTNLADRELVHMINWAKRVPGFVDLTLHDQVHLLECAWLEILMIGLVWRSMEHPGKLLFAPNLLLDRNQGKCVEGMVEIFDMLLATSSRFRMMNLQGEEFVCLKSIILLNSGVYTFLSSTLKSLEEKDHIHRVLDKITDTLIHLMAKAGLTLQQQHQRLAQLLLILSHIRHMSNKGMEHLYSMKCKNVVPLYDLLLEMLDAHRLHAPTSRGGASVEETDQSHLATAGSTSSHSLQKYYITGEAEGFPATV
Oxysterols receptor LXR-alpha (Homo sapiens), sequence (Q13133 whole entry, looked up, the tested form may be a part): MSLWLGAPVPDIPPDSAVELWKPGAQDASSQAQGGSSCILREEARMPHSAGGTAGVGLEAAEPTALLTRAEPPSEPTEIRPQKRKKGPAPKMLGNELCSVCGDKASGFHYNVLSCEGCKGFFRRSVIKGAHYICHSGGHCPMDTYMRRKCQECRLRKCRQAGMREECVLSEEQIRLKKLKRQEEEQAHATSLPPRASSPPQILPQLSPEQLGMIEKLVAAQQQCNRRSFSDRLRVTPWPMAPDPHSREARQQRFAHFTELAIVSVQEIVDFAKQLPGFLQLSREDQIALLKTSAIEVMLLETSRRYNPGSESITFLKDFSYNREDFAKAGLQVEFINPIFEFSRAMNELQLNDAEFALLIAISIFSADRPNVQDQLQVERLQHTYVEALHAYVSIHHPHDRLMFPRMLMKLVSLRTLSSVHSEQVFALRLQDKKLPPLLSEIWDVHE
Glucocorticoid receptor (Homo sapiens), sequence (P04150 whole entry, looked up): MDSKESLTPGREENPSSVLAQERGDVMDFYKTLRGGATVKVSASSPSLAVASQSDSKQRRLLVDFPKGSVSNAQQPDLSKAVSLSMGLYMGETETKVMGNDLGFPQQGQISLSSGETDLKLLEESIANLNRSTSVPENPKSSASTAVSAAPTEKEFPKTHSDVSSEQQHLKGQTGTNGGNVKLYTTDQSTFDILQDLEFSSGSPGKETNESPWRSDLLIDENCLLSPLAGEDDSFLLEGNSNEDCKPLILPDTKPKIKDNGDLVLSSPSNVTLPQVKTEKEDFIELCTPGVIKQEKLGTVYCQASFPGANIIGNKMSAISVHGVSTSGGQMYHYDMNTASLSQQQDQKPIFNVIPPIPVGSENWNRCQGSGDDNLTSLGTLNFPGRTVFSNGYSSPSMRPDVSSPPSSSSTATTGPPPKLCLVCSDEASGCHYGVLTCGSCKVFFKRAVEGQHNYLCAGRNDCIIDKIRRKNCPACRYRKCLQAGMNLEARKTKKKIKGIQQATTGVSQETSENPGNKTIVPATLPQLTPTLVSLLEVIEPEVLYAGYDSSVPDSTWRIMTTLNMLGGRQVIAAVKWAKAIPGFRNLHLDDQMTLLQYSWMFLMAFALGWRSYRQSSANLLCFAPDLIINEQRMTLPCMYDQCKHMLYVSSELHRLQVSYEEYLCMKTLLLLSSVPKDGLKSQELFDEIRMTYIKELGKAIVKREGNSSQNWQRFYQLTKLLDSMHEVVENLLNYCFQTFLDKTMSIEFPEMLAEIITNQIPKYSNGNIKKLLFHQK
Nuclear receptor subfamily 4 group A member 2 (Homo sapiens), sequence (P43354 whole entry, looked up, the tested form may be a part): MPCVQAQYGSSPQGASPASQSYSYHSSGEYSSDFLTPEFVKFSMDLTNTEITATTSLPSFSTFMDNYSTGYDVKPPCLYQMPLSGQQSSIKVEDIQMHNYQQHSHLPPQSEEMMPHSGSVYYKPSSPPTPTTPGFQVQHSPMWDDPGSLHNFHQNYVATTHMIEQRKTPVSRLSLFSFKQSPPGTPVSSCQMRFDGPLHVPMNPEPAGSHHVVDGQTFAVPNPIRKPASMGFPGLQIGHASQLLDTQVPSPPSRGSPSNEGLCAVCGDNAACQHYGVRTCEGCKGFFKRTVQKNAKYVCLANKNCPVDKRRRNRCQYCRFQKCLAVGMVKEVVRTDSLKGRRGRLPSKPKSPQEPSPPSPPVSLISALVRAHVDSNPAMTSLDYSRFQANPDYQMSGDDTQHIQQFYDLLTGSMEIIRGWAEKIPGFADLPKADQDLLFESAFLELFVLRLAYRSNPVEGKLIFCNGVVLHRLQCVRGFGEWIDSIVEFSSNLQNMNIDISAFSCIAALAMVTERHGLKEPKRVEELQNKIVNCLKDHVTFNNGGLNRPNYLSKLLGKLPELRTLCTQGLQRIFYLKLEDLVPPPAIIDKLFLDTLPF
Transcriptional activator Myb (Homo sapiens), sequence (P10242 whole entry, looked up): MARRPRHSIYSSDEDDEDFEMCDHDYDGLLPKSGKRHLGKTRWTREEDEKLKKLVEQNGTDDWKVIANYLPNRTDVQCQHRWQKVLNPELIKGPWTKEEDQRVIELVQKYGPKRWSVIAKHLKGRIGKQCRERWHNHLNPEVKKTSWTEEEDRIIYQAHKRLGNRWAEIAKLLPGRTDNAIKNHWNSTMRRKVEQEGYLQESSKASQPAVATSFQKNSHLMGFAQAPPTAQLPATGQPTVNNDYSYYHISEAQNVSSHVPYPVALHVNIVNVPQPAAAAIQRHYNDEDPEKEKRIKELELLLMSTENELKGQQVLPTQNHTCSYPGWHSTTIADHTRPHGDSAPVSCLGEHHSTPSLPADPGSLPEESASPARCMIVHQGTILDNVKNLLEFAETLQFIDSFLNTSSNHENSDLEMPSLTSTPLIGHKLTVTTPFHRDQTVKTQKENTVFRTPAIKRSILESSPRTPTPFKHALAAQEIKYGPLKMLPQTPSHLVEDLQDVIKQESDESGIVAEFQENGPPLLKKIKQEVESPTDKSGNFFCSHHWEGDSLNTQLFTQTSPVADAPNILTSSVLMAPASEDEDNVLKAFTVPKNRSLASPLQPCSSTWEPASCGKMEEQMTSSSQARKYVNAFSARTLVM
Oxysterols receptor LXR-beta (Homo sapiens), sequence (P55055 whole entry, looked up, the tested form may be a part): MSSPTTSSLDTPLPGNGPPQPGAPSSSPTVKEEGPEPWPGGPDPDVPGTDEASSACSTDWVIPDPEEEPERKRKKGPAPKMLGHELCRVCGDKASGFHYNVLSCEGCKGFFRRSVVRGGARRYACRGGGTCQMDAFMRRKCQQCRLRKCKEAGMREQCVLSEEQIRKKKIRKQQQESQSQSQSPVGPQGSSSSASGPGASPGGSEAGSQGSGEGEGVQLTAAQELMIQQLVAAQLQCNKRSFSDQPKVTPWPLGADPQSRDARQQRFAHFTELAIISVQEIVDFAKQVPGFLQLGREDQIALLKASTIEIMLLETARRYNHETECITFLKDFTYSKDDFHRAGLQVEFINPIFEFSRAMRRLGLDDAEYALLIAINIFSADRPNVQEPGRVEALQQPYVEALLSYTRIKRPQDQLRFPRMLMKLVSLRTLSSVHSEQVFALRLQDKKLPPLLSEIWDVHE
Estrogen-related receptor gamma (Homo sapiens), sequence (P62508 whole entry, looked up, the tested form may be a part): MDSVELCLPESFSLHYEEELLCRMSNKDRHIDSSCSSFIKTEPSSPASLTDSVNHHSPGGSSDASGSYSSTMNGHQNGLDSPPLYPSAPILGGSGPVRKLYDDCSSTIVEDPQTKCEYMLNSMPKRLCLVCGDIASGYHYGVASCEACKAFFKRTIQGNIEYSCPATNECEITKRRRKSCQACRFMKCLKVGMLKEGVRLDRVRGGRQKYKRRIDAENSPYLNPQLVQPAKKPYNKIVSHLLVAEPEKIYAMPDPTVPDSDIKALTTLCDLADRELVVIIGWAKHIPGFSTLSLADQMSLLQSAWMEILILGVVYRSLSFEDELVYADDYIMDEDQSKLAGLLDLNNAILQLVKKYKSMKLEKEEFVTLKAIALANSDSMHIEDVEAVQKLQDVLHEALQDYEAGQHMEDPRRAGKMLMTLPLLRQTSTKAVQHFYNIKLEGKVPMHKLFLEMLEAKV

CCOP(=S)(Oc1cnc(C(C)(C)C)nc1)OC(C)C (configuration not stated)
inactive: [1] | [4] | [5] | [6] | [7] | [8] | [10] | [11]
active: [2] 86.9 µM | [3] 1.89 µM | [9] 9.2 µM

CCCCOC(=O)[C@@H](C)Oc1ccc(Oc2ccc(C#N)cc2F)cc1
inactive: [1] | [2] | [3] | [4] | [12] | [5] | [6] | [7] | [8] | [9] | [13] | [11]

CNC(=O)Oc1cccc2c1OC(C)(C)O2
inactive: [1] | [2] | [12] | [14] | [15] | [9] | [16] | [10] | [13] | [11]
active: [3] 50 µM | [6] 33.2 µM

CCCOc1nn(C(=O)NS(=O)(=O)c2ccccc2C(=O)OC)c(=O)n1C
inactive: [1] | [2] | [3] | [4] | [6] | [8] | [17] | [11]

CNc1cnn(-c2cccc(C(F)(F)F)c2)c(=O)c1Cl
active: [3] 13.6 µM
inactive: [1] | [2] | [4] | [6] | [14] | [8] | [9] | [10] | [11]

CCCSP(=O)(OCC)SCCC
active: [3] 50 µM
inactive: [1] | [2] | [4] | [6] | [18] | [14] | [8] | [15] | [9] | [17] | [11]

O=[N+]([O-])c1cc(C(F)(F)F)c(Cl)c([N+](=O)[O-])c1Nc1ncc(C(F)(F)F)cc1Cl
active: [2] 2.2 µM
inactive: [1] | [2] | [3] | [4] | [12] | [6] | [14] | [19] | [8] | [9] | [16] | [10] | [13] | [17] | [11]

CCc1cccc(CC)c1N(COC)C(=O)CCl
inactive: [1] | [2] | [12] | [6] | [8] | [9] | [11]
active: [3] 7.75 µM

CCOP(=O)(SC(C)CC)N1CCSC1=O (configuration not stated)
inactive: [1] | [2] | [3] | [4] | [6] | [14] | [13] | [11]
